Source: PubChem (National Center for Advancing Translational Sciences (NCATS))
SMN2 splice enh: enhancers of SMN2 splice variant expression | HEK293 SMN2-luciferase splicing reporter, luminescence, 30-36 h | 210,000 tested, 2.8% active | Potency, µM (top dose mostly 46.1 µM), for inactives: at the top dose activity change, positive = activation, most hits filed as activators | AID 1458; further: % of control where 0% means no effect; nearly all actives have a fitted effect of over 55% in size
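HEK293 cells carry an SMN2 minigene-luciferase reporter in which exon 7 inclusion puts luciferase in frame. Cells were seeded at 2000 cells/well, attached for 10-12 hours, then exposed to compounds for 30-36 hours at 37C before ONE-Glo luminescence.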
Rab9 promoter act: Rab9 promoter activation; Potency, µM (highest dose often 9.22 µM), for inactives: top-dose activation, negative = inhibition, hits mostly activators; Huh7 Rab9 promoter-luciferase reporter, luminescence, 24 h; 320,000 tested, 2.8% active; AID 485297; further: % of control where 0% means no effect; nearly all actives have a fitted effect of over 60% in size
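Promoter activation is measured as luciferase luminescence in Huh7 cells stably transfected with a Rab9 promoter–luciferase construct, following 24 h compound exposure at 37 °C and 10 min reagent incubation at ambient temperature.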
NPC1 prom act: NPC1 promoter activation; 320,000 tested, 2.4% active; Potency, µM (series often up to 9.22 µM), without a hit: at the top dose activation, actives largely listed as activators; Huh7 NPC1 promoter luciferase reporter, 24 h; further: % of control where 0% means no effect; nearly all actives have a fitted effect of over 60% in size
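NPC1 promoter–luciferase Huh7 cells; 24 h compound; luminescence.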
FLuc counter: firefly luciferase modulation, counter-screen for miR-21 project; P08659; purified FLuc, Km substrates, luminescence inhibition; Potency, µM (highest dose often 57.5 µM), for the others: at the top dose activity change, negative = inhibition, actives largely listed as inhibitors; 360,000 tested, 6.9% active; AID 588342;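 further: plate controls were vehicle for no effect and reference inhibitor for full effect; nearly all actives have a fitted effect of over 55% in size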
Target sequence (P08659 whole entry, looked up): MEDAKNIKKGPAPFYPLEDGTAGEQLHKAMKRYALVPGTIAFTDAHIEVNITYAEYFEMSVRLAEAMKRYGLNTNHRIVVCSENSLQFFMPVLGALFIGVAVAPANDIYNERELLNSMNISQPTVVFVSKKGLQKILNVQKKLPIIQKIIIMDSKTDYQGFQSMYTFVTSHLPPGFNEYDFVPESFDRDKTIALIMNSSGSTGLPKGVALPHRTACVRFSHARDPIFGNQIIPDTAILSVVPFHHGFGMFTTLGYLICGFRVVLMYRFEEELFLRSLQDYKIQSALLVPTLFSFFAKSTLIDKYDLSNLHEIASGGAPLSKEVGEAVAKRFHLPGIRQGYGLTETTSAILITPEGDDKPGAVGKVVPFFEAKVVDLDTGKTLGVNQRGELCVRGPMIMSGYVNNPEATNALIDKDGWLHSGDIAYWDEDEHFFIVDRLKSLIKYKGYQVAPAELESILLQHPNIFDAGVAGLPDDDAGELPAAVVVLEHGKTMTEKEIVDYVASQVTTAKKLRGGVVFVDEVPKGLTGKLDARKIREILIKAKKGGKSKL
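Biochemical qHTS of compounds, final roughly 60 µM downward over six points, against 10 nM purified firefly luciferase using Km concentrations of substrates (10 uM D-luciferin, 10 uM ATP) in Tris acetate pH 7.5 buffer; luminescence output.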
ELG1 genotox: genotoxicity induction in ELG1-luciferase HEK293T cells; Potency, µM (series often up to 46 µM), for the others: top-dose activity change, positive = activation, hits mostly activators; 330,000 tested, 1.3% active; AID 504466; HEK293T ELG1-luciferase reporter, luminescence, 16 h; further: % of control where 0% means no effect; nearly all actives have a fitted effect of over 60% in size
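DMSO vehicle served as control against compound-treated ELG1-luciferase HEK293T cells; exposure lasted 16 hr at 37 °C and 5% CO2, followed by ONE-Glo luminescence detection after 30 min.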
ELG1 DNA repair: inhibitors of ELG1-dependent DNA repair in HEK293T cells. HEK293T ELG1-luciferase reporter, luminescence, 16 h; DNA damage induced by 5-fluorouridine. Potency, µM (series often up to 46.1 µM), for the others: at the top dose activity change, negative = inhibition, most hits filed as inhibitors. 330,000 tested, 2.3% active; further: on the % scale 0 is the no-effect control and ±100 the full control effect; nearly all actives have a fitted effect of over 55% in size
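Step one: seed 2,000 cells per well. Step two: pin-transfer compound or DMSO alongside 5-fluorouridine. Step three: incubate 16 hr, 37 °C, 5% CO2. Step four: add ONE-Glo, wait 30 min, read luminescence.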
The depositor's hits bear a star; [ ] = dose if it differs, or a comment. An excerpt weighted towards active compounds, which were near 9.2% of everything screened. The call rests on the fitted dose curve; in most records, active means well fitted curve in the direction sought with a large enough effect; inconclusive means small, poorly fitted or top-dose-only effect, or another doubt; inactive means no such curve, though single readings can be large; an effect the other way counts as inactive or inconclusive. Potency means the concentration at half of the fitted maximal effect.

`Cc1[nH][nH]c(=O)c1C(c1ccc(-c2cccc(C(=O)O)c2)o1)c1c(C)[nH][nH]c1=O` gave Rab9 promoter act inconclusive, NPC1 prom act 19.7%, FLuc counter 15.1µM*, ELG1 genotox 13.7% and ELG1 DNA repair 11.5%.
COCCN(Cc1ccc(F)cc1)C(=O)c1cc2ccccc2oc1=O was read as Rab9 promoter act -0.3%, NPC1 prom act -3.2%, FLuc counter -2.9%, ELG1 genotox -1.1% and ELG1 DNA repair -0.6%.
`O=C(Nc1ccc(Cl)cc1)c1ccco1` gave Rab9 promoter act inconclusive, NPC1 prom act 2.82µM*, FLuc counter 16.9µM*, ELG1 genotox inconclusive and ELG1 DNA repair inconclusive.
For Cc1cccc(N2CCN(C(=O)c3ccc(NC(=O)c4nsc5ccccc45)cc3)CC2)c1C the results were FLuc counter 6.01µM*.
`Cc1ccccc1OCC(=O)Nc1ccccc1-c1ccccc1` gave SMN2 splice enh inconclusive, Rab9 promoter act 0.891µM*, NPC1 prom act 0.891µM*, FLuc counter 4.78µM*, ELG1 genotox inconclusive and ELG1 DNA repair inconclusive.
For O=C(CN1CCCCC1)Nc1ccc(NC(=O)c2ccccc2Cl)cc1Cl the results were SMN2 splice enh -26.1%, Rab9 promoter act -7.4%, NPC1 prom act -3.2%, FLuc counter inconclusive, ELG1 genotox -2.7% and ELG1 DNA repair inconclusive.
For Nc1ccc(-c2nc3ccc(C(=O)O)cc3s2)cc1 the results were Rab9 promoter act -43.0%, NPC1 prom act -38.9%, FLuc counter 0.213µM*, ELG1 genotox inconclusive and ELG1 DNA repair inconclusive.
For COc1ccc(S(=O)(=O)CCC(=O)N2CCN(c3ccccc3F)CC2)cc1 the results were Rab9 promoter act -5.6%, NPC1 prom act -2.0%, FLuc counter 1.8%, ELG1 genotox -2.9% and ELG1 DNA repair 7.9%.
Screening CCCC(=O)Nc1cccc(NC(=O)c2ccc3c(c2)OCO3)c1 returned SMN2 splice enh inconclusive, Rab9 promoter act 4.1%, NPC1 prom act 7.8%, FLuc counter inconclusive, ELG1 genotox -0.4% and ELG1 DNA repair 0.7%.
COC(=O)C1CSC(c2ccc(Cl)cc2)N1C(=O)c1ccccc1 (configuration not stated) was read as SMN2 splice enh -6.3%, Rab9 promoter act -0.4%[1.84 µM], NPC1 prom act -8.7%, FLuc counter 0.0%, ELG1 genotox -3.3% and ELG1 DNA repair 7.2%.
Screening Cc1c(NC(=O)c2ccccc2NC(=O)c2ccccc2)cccc1C(=O)O returned Rab9 promoter act 4.4%, NPC1 prom act -0.4%, FLuc counter 16.9µM*, ELG1 genotox 1.7% and ELG1 DNA repair 5.3%.
C#CCOCCOCCOCCNc1nc(N2CCN(C(=O)[C@H]([C@@H](C)CC)n3cc([C@@H](N)CC(C)C)nn3)CC2)nc(N2CCN(C(=O)[C@H](CCCCN)n3cc([C@@H](N)CO)nn3)CC2)n1 was read as Rab9 promoter act 8.2%, NPC1 prom act 2.2%, FLuc counter 1.7%, ELG1 genotox 0.4% and ELG1 DNA repair 10.4%.
CCOC(=O)Cn1nnnc1C(C(C)C)N(Cc1cc2c(C)cc(C)cc2[nH]c1=O)C1CCCC1 (configuration not stated) was read as SMN2 splice enh -4.5%, Rab9 promoter act -5.1%, NPC1 prom act -3.9%, FLuc counter 0.8%, ELG1 genotox -3.5% and ELG1 DNA repair 18.4µM*.
O=C(O)c1cccc(N2C(=O)C3CC=CCC3C2=O)c1 (configuration not stated) was read as SMN2 splice enh -1.0%, Rab9 promoter act -2.1%, NPC1 prom act -2.4%, FLuc counter 1.3%, ELG1 genotox 1.5% and ELG1 DNA repair -5.3%.
CC(=O)OC1CC(C)OC(C)O1 (configuration not stated) was read as SMN2 splice enh 5.1%.
O=C(c1cc(-c2ccccc2)on1)N1CCN(c2ccccc2)CC1 was read as Rab9 promoter act -2.2%, NPC1 prom act 0.7%, FLuc counter 23.9µM*, ELG1 genotox -4.8% and ELG1 DNA repair 10.2%.
`COc1cc(C(=O)OCC(=O)N2CCCCC2C)cc(NC(=O)c2cccs2)c1OC` (configuration not stated) gave SMN2 splice enh -18.0%, Rab9 promoter act -6.1%, NPC1 prom act -0.3%, FLuc counter -2.4%, ELG1 genotox -7.7% and ELG1 DNA repair 18.3µM*.
O=C(c1cc(-c2ccco2)on1)N1CCCc2ccccc21 was read as SMN2 splice enh 1.7%, Rab9 promoter act 12.4%, NPC1 prom act 14.0%, FLuc counter inconclusive, ELG1 genotox 7.7% and ELG1 DNA repair inconclusive.
For C=CCSc1nnc(-c2cc3c(s2)-c2ccccc2CC3)o1 the results were SMN2 splice enh inconclusive, Rab9 promoter act inconclusive, NPC1 prom act 0.1%, FLuc counter 12µM*, ELG1 genotox 8.2% and ELG1 DNA repair inconclusive.
`CCc1ccc(OCC(=O)NNC(=O)CNC(=O)c2ccc(Br)o2)cc1` gave Rab9 promoter act 0.5%, NPC1 prom act 0.0%, FLuc counter inconclusive, ELG1 genotox 4.9% and ELG1 DNA repair 16.1%.
Screening O=C(/C=C/c1ccc(Cl)cc1Cl)n1cccn1 returned SMN2 splice enh 15.4%, Rab9 promoter act -1.4%, NPC1 prom act -1.1%, FLuc counter 3.79µM*, ELG1 genotox 16.5% and ELG1 DNA repair 11.0%.
For CC1(C)NC(=O)N(CCCCOc2ccc3ccccc3c2Cl)C1=O the results were SMN2 splice enh -12.3%, Rab9 promoter act 15.6%, NPC1 prom act inconclusive, FLuc counter 21.3µM*, ELG1 genotox inconclusive and ELG1 DNA repair inconclusive.
COC(=O)[C@@H]1Cc2c([nH]c3ccccc23)C(C)N1C(=O)c1ccccc1 (some centres not stated) was read as Rab9 promoter act -1.9%, NPC1 prom act -10.0%, FLuc counter 0.4%, ELG1 genotox -6.3% and ELG1 DNA repair 11.6µM*.
CN1CCN(/N=C/c2ccc(-c3ccccc3)cc2)CC1 was read as SMN2 splice enh inconclusive, Rab9 promoter act inconclusive, NPC1 prom act 3.55µM*, FLuc counter 19µM*, ELG1 genotox 8.7% and ELG1 DNA repair inconclusive.
Screening CCn1ccc2cc(S(=O)(=O)N3CCCN(C(=O)NCCOC)CC3)ccc21 returned FLuc counter -2.1%.
`COc1cc(C(=O)O/N=C(\N)c2cccc([N+](=O)[O-])c2)cc(OC)c1OC` gave Rab9 promoter act 7.8%, NPC1 prom act -3.5%, FLuc counter -1.9%, ELG1 genotox 7.4% and ELG1 DNA repair -15.8%.
O=C(c1ccc2c(=O)n(-c3ccccc3)c(=S)[nH]c2c1)N1CCN(c2ccccc2)CC1 was read as Rab9 promoter act -0.6%, NPC1 prom act -3.3%, ELG1 genotox -5.7% and ELG1 DNA repair inconclusive.
